Where “and” joins values, the source holds several entries; their conditions need not be identical. Identical values can stand only once. Results filed as inconclusive are left out. Where a structure was tested more than once in an assay, its records may differ in their call. Calls of active or inactive are those of the source. Unless noted, calls come from the whole dose curve; as a rule, active = well fitted curve in the direction sought with a large enough effect in the repeat runs; inconclusive = weak or mixed curves; inactive = no such curve, though single readings can be large; an effect the other way counts as inactive or inconclusive.

For test [1], the target named is Thyrotropin-releasing hormone receptor (Homo sapiens) (UniProt P34981). In words: qHTS assay to identify small molecule agonists of the thyrotropin-releasing hormone receptor (TRHR) signaling pathway (AID 1346891; calls by dose curve; note: series mostly up to about 58 µM). In outline: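 HEK293 cells expressing TRHR plated 18 h at 37 C/5% CO2, calcium dye-loaded 2 h at 37 C, then compound added (agonist mode); kinetic calcium fluorescence read 3 min at 1 s intervals; 15 concentrations in triplicate.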
Thyrotropin-releasing hormone receptor (Homo sapiens), sequence (P34981 whole entry, looked up): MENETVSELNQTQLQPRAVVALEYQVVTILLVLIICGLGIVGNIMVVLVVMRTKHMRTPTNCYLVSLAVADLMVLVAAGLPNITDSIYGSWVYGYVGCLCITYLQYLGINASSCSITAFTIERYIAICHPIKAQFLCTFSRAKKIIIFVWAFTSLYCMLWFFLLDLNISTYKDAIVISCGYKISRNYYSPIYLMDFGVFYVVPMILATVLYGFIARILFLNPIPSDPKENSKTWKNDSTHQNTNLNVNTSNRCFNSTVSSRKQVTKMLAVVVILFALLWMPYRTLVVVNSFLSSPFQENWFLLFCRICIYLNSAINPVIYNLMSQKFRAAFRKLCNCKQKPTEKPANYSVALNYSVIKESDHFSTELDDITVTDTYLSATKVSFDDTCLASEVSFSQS

Test [2] in a line: Human pregnane X receptor (PXR) small molecule agonists, qHTS cell viability counter screen (AID 1346977). Note: nearly all actives have a fitted effect of over 50% in size. A digest of the protocol:
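PXR-Luc HepG2 cells (2,000/well, 5% charcoal-stripped FBS) preincubated 5 hr, then exposed to compounds 24 hr at 37 C. Viability read in the same wells by CellTiter-Fluor fluorescence, reagent added at 23 hr, 1 hr incubation.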
Background: qHTS replaces the single test concentration by a dilution series.

Test [3] in a line: Caspase-3/7 induction in HepG2 cells by small molecules, qHTS assay (AID 1346978). Note: nearly all actives have a fitted effect of over 15% in size. In outline:
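Wild-type HepG2 cells (2,000/well) were settled 5 h at 37 C, 5% CO2, then exposed to compounds in DMSO for 17 h. Caspase-3/7 activity was read by luminescence 30 min after adding Caspase-Glo 3/7 reagent at room temperature.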

A short description of test [4]: Caspase-3/7 induction in CHO-K1 cells by small molecules, qHTS cell viability counter screen (AID 1346979). Note: nearly all actives have a fitted effect of over 35% in size. In outline:
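Wild-type CHO-K1 cells (1,500/well) treated with compound after 5 h plating; after 16 h at 37C, viability read as CellTiter-Fluor fluorescence following 1 h reagent incubation, in the same wells as the caspase read.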

A short description of test [5]: Caspase-3/7 induction in CHO-K1 cells by small molecules, qHTS assay (AID 1346980). Note: nearly all actives have a fitted effect of over 15% in size. In outline: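 Wild-type cells were seeded at 1,500 per well and settled 5 hr at 37 C, 5% CO2, then exposed to DMSO-dissolved compounds for 17 hr. Caspase-Glo 3/7 reagent was added, and luminescence was read after 30min at room temperature.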
The nature of test [6]: Caspase-3/7 induction in HepG2 cells by small molecules, qHTS cell viability counter screen (AID 1346981). Note: series mostly up to about 92 µM; nearly all actives have a fitted effect of over 30% in size. In outline:
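CellTiter-Fluor fluorescence measured viability in the same wells used for Caspase-Glo 3/7. HepG2 (wild type) at 2,000 cells/well were pre-incubated 5 hr, dosed, and given reagent at 16 hr, with 1 hr further at 37C.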

Test [7] deals with Nuclear receptor subfamily 1 group I member 2 (Homo sapiens) (UniProt O75469). Description: Human pregnane X receptor (PXR) small molecule agonists, qHTS assay (AID 1346982). Note: nearly all actives have a fitted effect of over 35% in size. Note: potency is the fitted concentration of half-maximal effect. A digest of the protocol: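 Agonist mode: luminescence from ONE-Glo after 24 h compound exposure at 37C in HepG2 cells carrying hPXR-responsive CYP3A4 luciferase, plated in charcoal-stripped serum medium 5 h beforehand.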
Nuclear receptor subfamily 1 group I member 2 (Homo sapiens), sequence (O75469 whole entry, looked up): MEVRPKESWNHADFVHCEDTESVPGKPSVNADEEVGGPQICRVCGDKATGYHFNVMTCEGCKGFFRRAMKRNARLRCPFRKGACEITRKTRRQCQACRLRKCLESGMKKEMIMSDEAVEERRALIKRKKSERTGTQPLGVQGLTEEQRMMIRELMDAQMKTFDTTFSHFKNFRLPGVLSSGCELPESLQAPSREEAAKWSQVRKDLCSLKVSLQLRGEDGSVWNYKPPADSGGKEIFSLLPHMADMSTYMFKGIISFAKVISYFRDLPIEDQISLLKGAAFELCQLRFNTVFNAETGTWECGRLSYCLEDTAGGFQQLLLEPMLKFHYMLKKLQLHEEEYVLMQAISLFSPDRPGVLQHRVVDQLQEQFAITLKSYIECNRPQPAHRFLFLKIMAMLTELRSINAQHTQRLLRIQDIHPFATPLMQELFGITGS

For test [8], the target named is Nuclear receptor subfamily 1 group I member 2 (Rattus norvegicus) (UniProt Q9R1A7). In words: Rat pregnane X receptor (rPXR) activation by small molecules, qHTS assay (AID 1346983). Note: nearly all actives have a fitted effect of over 20% in size. Particulars: rPXR luciferase reporter cells, One-Glo luminescence, 24 h; stronger effect = higher value. A digest of the protocol: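 Cell-based rPXR luciferase reporter assay, 2,000 cells per well, rested 5hr at 37 C before compound addition in DMSO, then 24 hr at 37 C. One-Glo reagent was added and luminescence read after 30 min at room temperature.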
Nuclear receptor subfamily 1 group I member 2 (Rattus norvegicus), sequence (Q9R1A7 whole entry, looked up): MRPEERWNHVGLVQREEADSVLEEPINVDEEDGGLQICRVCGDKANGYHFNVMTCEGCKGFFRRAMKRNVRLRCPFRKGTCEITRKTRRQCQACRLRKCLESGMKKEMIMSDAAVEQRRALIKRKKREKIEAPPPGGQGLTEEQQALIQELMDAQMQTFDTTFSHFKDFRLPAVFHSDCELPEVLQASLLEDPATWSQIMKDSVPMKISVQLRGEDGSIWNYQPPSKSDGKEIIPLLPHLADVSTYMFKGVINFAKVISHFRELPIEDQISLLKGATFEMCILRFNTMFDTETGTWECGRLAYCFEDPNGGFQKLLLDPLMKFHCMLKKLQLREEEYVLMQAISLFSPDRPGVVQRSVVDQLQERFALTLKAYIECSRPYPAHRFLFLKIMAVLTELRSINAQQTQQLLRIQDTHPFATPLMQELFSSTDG

Test [9] deals with Nuclear receptor subfamily 1 group I member 2 (Homo sapiens) (UniProt O75469). Description: Human pregnane X receptor (PXR) activation by small molecules, qHTS assay (AID 1346985). Note: nearly all actives have a fitted effect of over 40% in size. In outline: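 DPX-2 cells (HepG2 co-transfected with a PXR response element and a CYP3A4-promoter luciferase construct) were seeded at 2,000 per well, rested 5 hr at 37C, then exposed to DMSO-dissolved compounds for 24 hr. Activation was read as luciferase luminescence.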

Test [10] deals with Cytochrome P450 2D6 (Homo sapiens) (UniProt P10635). In words: Cytochrome P450 Family 2 Subfamily D Member 6 (CYP2D6) small molecule antagonists: luciferase reporter qHTS assay (AID 1671196). Note: nearly all actives have a fitted effect of over 50% in size. Note: potency is the fitted concentration of half-maximal effect. In outline: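 CYP2D6 activity was followed as luminescence from its luciferin product after a 1 h NADPH-driven reaction at room temperature. Enzyme-substrate mix and compound were pre-incubated for 10 min, and the signal was read 20 min after adding detection reagent.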
Cytochrome P450 2D6 (Homo sapiens), sequence (P10635 whole entry, looked up): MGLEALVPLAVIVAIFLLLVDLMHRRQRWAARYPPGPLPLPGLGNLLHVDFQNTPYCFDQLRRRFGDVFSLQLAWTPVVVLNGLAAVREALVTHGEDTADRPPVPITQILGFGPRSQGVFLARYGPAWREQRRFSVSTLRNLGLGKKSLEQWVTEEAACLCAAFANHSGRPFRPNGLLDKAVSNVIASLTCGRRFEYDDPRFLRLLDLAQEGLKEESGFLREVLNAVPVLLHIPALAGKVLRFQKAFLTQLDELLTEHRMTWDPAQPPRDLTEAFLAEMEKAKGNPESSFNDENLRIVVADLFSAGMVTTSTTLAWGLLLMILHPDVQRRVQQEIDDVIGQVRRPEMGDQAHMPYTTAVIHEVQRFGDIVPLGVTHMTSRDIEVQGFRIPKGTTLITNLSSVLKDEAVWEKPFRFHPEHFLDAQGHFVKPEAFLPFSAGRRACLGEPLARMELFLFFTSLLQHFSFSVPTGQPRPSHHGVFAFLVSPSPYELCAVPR

Test [11] deals with Cytochrome P450 2C19 (Homo sapiens) (UniProt P33261). Description: Cytochrome P450 Family 2 Subfamily C Member 19 (CYP2C19) small molecule antagonists: luciferase reporter qHTS assay (AID 1671197). Note: nearly all actives have a fitted effect of over 65% in size. Note: potency is the fitted concentration of half-maximal effect. In outline: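 Light output is proportional to CYP2C19 activity: proluciferin substrate is converted to luciferin, then detected by a luciferin detection reagent that also stops the 1 h, 37C NADPH-driven reaction. Ketoconazole serves as positive control.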
Cytochrome P450 2C19 (Homo sapiens), sequence (P33261 whole entry, looked up): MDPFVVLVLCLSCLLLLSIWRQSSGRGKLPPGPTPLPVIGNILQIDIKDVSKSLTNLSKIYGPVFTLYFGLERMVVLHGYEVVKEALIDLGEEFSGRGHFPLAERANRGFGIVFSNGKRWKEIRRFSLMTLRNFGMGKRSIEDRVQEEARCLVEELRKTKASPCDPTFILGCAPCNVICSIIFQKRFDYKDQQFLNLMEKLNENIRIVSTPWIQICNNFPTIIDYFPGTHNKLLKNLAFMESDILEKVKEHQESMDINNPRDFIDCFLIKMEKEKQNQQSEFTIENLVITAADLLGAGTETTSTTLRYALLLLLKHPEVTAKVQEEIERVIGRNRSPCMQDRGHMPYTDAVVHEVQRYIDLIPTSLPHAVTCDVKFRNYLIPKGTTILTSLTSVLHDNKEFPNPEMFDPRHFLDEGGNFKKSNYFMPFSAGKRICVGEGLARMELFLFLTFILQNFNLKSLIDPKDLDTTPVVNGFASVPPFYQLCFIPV
(A reporter such as luciferase makes a cellular process visible.)

Test [12] has as its target Cytochrome P450 2C9 (Homo sapiens) (UniProt P11712). Description: Cytochrome P450 Family 2 Subfamily C Member 9 (CYP2C9) small molecule antagonists: luciferase reporter qHTS assay (AID 1671198). Note: nearly all actives have a fitted effect of over 50% in size. Note: potency is the fitted concentration of half-maximal effect. In outline: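 CYP2C9 activity was measured with a P450-Glo proluciferin substrate. Enzyme–substrate mix was held with compound for 10 min at room temperature, then NADPH regeneration solution was added for 1 h at 37C. Luciferin product was read as luminescence.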

Test [13] concerns the target Voltage-gated inwardly rectifying potassium channel KCNH2 (Homo sapiens) (UniProt Q12809). Description: Human Ether-a-go-go-Related Gene (hERG) channel small molecule antagonists: fluorescence cell-based qHTS assay (AID 1671200).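 Note: hERG-expressing U2OS cells given a thallium stimulus after FluxOR II dye loading; series mostly up to about 77 µM; nearly all actives have a fitted effect of over 50% in size.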 In outline:
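hERG-U2OS cells plated overnight at 37 C, loaded with FluxOR II dye 1 h at RT in dark; after 10 min, thallium stimulus added. Fluorescence (480/540 nm) read kinetically for 2 min at 1 s intervals.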
A general note: The hERG channel carries a current that helps repolarise heart muscle cells.

Test [14] deals with Cytochrome P450 3A4 (Homo sapiens) (UniProt P08684). Description: Cytochrome P450 Family 3 Subfamily A Member 4 (CYP3A4) small molecule antagonists: luciferase reporter qHTS assay (AID 1671201). A digest of the protocol:
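P450-Glo CYP3A4 luminescent assay: compounds preincubated 10 min at room temperature with enzyme and proluciferin substrate, NADPH regeneration added, 1 h room-temperature reaction, stopped with luciferin detection reagent; luminescence read after 20 min. Ketoconazole positive control.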

Test [15] addresses Cytochrome P450 1A2 (Homo sapiens) (UniProt P05177). In words: Cytochrome P450 Family 1 Subfamily A Member 2 (CYP1A2) small molecule antagonists: luciferase reporter qHTS assay (AID 1671199). Note: nearly all actives have a fitted effect of over 50% in size. Note: potency is the fitted concentration of half-maximal effect. In outline:
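Luminescence from luciferin formed by CYP1A2 from a proluciferin substrate, read 20 min after detection reagent. Compound was pre-incubated 10 min with enzyme-substrate, and reaction started with NADPH regeneration solution for 1 h at room temperature; furafylline control.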

Test [16] deals with Nuclear receptor subfamily 1 group I member 2 (Homo sapiens) (UniProt O75469). In words: CYP3A4 induction through human pregnane X receptor (PXR) by small molecules, qHTS assay (AID 1346984). Note: nearly all actives have a fitted effect of over 40% in size. A digest of the protocol:
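Read-out is luminescence after One-Glo addition, following a 3 hr, 37C incubation with Luciferin-IPA CYP3A4 substrate (3uM final). Before that, compounds were on DPX-2 cells (HepG2 co-transfected with PXR element plus CYP3A4-promoter luciferase) for 24 hr at 37C.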
% is set by controls: 0 for no effect and ±100 for the full control effect.

Cytochrome P450 2C9 (Homo sapiens), sequence (P11712 whole entry, looked up): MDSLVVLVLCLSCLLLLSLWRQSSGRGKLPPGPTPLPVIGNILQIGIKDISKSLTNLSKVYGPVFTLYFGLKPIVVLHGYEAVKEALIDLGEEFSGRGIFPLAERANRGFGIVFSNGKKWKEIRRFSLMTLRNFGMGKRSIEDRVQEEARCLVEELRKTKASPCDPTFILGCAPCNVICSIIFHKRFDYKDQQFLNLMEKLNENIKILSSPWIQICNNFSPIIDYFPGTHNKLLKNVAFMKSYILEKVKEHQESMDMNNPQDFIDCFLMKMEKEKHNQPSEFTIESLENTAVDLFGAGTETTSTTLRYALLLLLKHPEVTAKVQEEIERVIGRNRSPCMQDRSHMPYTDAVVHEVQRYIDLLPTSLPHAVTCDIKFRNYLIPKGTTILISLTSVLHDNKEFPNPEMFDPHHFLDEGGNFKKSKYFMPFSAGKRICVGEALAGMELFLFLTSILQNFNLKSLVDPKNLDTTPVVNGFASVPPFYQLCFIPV
Voltage-gated inwardly rectifying potassium channel KCNH2 (Homo sapiens), sequence (Q12809 whole entry, looked up): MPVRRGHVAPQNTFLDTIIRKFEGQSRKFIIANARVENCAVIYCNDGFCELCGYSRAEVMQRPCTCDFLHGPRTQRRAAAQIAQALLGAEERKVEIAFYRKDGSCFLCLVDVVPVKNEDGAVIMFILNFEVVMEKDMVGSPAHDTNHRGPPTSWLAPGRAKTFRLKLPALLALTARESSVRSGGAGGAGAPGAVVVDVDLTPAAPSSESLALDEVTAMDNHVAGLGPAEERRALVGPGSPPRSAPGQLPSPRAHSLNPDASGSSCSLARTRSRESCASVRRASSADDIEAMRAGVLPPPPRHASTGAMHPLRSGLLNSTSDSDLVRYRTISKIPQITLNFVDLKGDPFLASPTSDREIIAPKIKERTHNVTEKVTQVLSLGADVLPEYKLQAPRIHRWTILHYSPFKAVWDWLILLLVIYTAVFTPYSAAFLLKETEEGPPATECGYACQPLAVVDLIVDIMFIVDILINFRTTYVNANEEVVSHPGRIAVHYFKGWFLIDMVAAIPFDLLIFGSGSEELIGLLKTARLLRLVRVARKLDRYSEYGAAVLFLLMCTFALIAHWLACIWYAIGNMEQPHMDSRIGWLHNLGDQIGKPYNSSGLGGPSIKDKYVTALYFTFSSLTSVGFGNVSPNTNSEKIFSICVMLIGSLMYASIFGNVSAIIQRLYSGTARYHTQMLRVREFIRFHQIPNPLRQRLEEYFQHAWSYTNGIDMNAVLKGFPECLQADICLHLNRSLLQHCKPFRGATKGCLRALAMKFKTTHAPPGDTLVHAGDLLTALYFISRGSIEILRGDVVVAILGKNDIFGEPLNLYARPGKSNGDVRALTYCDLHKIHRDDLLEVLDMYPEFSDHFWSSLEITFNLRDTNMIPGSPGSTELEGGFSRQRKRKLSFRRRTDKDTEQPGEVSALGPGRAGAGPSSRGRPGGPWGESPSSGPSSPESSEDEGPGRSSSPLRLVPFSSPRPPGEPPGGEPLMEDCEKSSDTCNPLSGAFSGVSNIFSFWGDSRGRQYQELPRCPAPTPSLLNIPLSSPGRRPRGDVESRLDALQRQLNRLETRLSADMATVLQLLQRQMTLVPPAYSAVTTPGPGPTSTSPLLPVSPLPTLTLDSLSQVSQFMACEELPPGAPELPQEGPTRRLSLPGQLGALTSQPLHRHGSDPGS
Cytochrome P450 1A2 (Homo sapiens), sequence (P05177 whole entry, looked up): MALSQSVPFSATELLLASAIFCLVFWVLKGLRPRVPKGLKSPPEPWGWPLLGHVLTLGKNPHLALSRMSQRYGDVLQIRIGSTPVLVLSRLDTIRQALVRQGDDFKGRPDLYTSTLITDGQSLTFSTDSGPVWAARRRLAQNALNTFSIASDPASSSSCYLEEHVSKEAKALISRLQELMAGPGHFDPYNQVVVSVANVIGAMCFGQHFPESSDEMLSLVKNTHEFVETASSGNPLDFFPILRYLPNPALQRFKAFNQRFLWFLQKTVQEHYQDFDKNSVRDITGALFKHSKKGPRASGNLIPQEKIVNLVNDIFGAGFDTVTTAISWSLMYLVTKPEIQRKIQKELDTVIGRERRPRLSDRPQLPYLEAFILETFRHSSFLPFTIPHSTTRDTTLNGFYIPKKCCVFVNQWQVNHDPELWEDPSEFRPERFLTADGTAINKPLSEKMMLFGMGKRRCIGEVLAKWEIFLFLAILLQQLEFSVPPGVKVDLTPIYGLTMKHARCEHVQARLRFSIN
Cytochrome P450 3A4 (Homo sapiens), sequence (P08684 whole entry, looked up): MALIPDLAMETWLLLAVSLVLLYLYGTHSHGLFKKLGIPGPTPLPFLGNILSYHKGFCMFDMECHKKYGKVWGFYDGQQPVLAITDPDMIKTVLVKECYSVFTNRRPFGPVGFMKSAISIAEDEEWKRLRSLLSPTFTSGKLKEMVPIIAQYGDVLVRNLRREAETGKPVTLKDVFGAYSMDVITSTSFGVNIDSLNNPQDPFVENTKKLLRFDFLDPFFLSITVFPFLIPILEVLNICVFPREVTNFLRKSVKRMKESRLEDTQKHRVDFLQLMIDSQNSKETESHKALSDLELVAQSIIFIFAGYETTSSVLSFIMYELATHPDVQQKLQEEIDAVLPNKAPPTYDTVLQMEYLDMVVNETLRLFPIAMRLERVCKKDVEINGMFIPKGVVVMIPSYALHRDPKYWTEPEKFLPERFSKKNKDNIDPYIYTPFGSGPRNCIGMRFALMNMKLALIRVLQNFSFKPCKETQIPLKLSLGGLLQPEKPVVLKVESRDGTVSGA

`N[C@H](Cc1c[nH]c2ccccc12)C(=O)O`: the result in test [1], in test [5] and in [9] was inactive. For the same compound, the Potency entry in test [2], in test [3], in test [4], in test [6], in [7] and in [10] was “inactive” throughout. Further, the Potency entry in test [11], in test [12], in [13] and in test [14] was “inactive” each time. Moreover, the max activation in test [8] was -2.63% (inactive).
Take `N#Cc1ccccc1`: the call in [1] and in test [5] was inactive. Further, the Potency entry in test [2], in test [3], in test [4], in test [6], in test [7] and in [10] was “inactive” in each case. Besides, the Potency result in [11], in test [12], in [15], in [13] and in test [14] was “inactive” in each case.
As to `CCCOC(=O)c1ccccc1`, the result in test [1], in test [5] and in test [9] was inactive. For the same compound, the Potency result in test [2], in test [3], in test [4], in [6], in [7] and in [16] was “inactive” throughout. Moreover, the Potency entry in test [10], in [11], in [12], in test [15], in test [13] and in test [14] was “inactive” in each case. The max activation in [8] is -6.55% (inactive).
As to `O=C1c2ccccc2CCc2ccccc21`, the compound was called inactive in test [1] and in test [5]. In addition, the Potency result in test [2], in test [3], in test [4], in test [6], in [10] and in test [13] was “inactive” throughout. The Potency result in test [14] was “inactive”. Also, the Potency is 55.6 µM (active) and inactive in [7]; 18.2 µM (active) and 7.76 µM (active) in test [11]; 36.3 µM (active) in test [12]; 1.45 µM (active) and 1.62 µM (active) in [15].
Consider `OCc1cccc(Oc2ccccc2)c1`, for which the call in test [1] and in [5] was inactive. Moreover, the Potency result in test [2], in test [3], in [4], in test [6], in [13] and in test [14] was “inactive” each time. Besides, the Potency was 28.7 µM (active) in test [10]; 10.2 µM (active) and 22.4 µM (active) in [11]; 56.4 µM (active) in test [12]; 20.3 µM (active) and 39.9 µM (active) in test [15].
Take `CCCCCCCC=O`: the compound was classed as inactive in test [1] and in test [5]. In addition, the Potency result in [2], in test [3], in [4], in [6], in test [10] and in test [11] was “inactive” in each case. The Potency entry in test [12], in test [15], in test [13] and in test [14] was “inactive” in each case.
For the compound `COc1ccc(OC)cc1`, the compound was classed as inactive in test [1] and in test [5]. Further, the Potency result in test [2], in test [3], in test [4], in test [6], in test [7] and in test [10] was “inactive” each time. Moreover, the Potency entry in test [12], in [13] and in test [14] was “inactive” throughout. The Potency in test [11] was 40.7 µM (active) and inactive.
For `CC(C)(Oc1ccc(CCNC(=O)c2ccc(Cl)cc2)cc1)C(=O)O`, the result in test [1], in test [5] and in test [9] was inactive. In addition, the Potency result in test [2], in test [3], in [4], in test [6], in [16] and in [10] was “inactive” each time. The Potency entry in test [11], in test [15], in [13] and in test [14] was “inactive” throughout. Moreover, the max activation in test [8] was -0.19% (inactive). The Potency in [12] is 28.3 µM (active) and 13.8 µM (active).
Turning to `CCCCCCCO`, the compound was called inactive in test [1] and in test [5]. Moreover, the Potency result in test [2], in test [3], in [4], in test [6], in [10] and in [12] was “inactive” in each case. In addition, the Potency entry in [15], in [13] and in test [14] was “inactive” each time. Further, in test [11], the Potency is 72 µM (active) and inactive.
